proKLK7 act – proKLK7 zymogen activators, primary screen, biochemical, fluorescence intensity. Kallikrein-7 (Homo sapiens), P49862. purified proKLK7, EDANS-DABCYL substrate fluorescence; 100% is mature enzyme control, 0% vehicle. activation, % at 7 µM. 370,000 compounds, 0.9% hits. AID 652039, 2013;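 active = activation above the mean of all tested compounds plus 3 SD, computed per campaign excluding outliers beyond control limits, cut at about 13% in these data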
Target sequence (P49862 whole entry, looked up): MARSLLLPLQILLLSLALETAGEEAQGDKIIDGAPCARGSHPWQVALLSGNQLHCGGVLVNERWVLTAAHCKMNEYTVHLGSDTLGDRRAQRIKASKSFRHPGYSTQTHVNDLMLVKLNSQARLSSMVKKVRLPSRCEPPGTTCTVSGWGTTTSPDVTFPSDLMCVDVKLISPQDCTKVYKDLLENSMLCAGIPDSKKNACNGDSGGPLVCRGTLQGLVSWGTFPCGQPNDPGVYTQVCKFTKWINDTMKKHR
ADAM17 inh – ADAM17 inhibitors, primary screen, biochemical, QFRET; inhibition, % at 6.95 µM; Disintegrin and metalloproteinase domain-containing protein 17 (Homo sapiens), P78536; recombinant ADAM17, EDANS/DABCYL FRET peptide cleavage; 370,000 compounds, 0.83% hits;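 active = inhibition above the mean of compounds lying between control limits plus 3 SD, set per campaign, cut at about 8.5% in these data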
GRIN3A LBD mod – binders of NR3A ligand-binding domain, primary screen, biophysical, differential scanning fluorimetry, uHTS; Glutamate receptor ionotropic, NMDA 3A (GRIN3A) ligand-binding domain; NR3A LBD differential scanning fluorimetry, Tm shift; 0% = protein alone, 100% = glycine-bound protein; Tm shift relative to glycine control, % at 25 µM; 340,000 compounds, 2.5% hits;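 active = melting temperature shift of at least 10% of the positive control shift, at one fixed dose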
AHR activator – AHR activators, primary screen, cell-based, luminescence, luciferase reporter, human. 320,000 compounds, 2.5% hits. AHR-responsive luciferase reporter cells. activation, % at 5 µM; in the data active = activation above about 47%
ADAM10 inh – human ADAM10 inhibitors, primary screen, biochemical, QFRET, HTS. 370,000 compounds, 0.62% hits. Disintegrin and metalloproteinase domain-containing protein 10 (Homo sapiens), O14672. recombinant ADAM10, EDANS/DABCYL FRET peptide cleavage, 3 h. inhibition, % at 7 µM;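 active = inhibition above a per-campaign cutoff equal to the mean of compounds falling between control-based bounds plus 3 SD, cut at about 20% in these data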
rCAG binder – binders of r(CAG) RNA repeats, primary screen, biochemical, fluorescence | r(CAG) RNA repeat, TO-PRO-1 dye displacement fluorescence | inhibition, % at 3 µM | 370,000 compounds, 1.3% hits | AID 651821, 2012;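 active = inhibition above the plate cutoff, the mean of all test compounds on that plate plus 3 SD, cut at about 35% in these data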;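 also: higher means more dye released from RNA so lower well fluorescence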
proKLK7 act conf – proKLK7 zymogen activators, confirmation, biochemical, fluorescence intensity, triplicate | activation, % at 7 µM | purified proKLK7, EDANS-DABCYL substrate fluorescence; scaled: vehicle 0, mature enzyme 100 | 3,200 compounds, 68% hits | shares compounds with proKLK7 act;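 active = activation, as change over the incubation, above the mean of all tested compounds plus 3 SD, cut at about 13% in these data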
EDANS interfere – EDANS-DABCYL substrate optical interference, artefact control for kallikrein-7 zymogen activator project, biochemical, fluorescence intensity, high throughput. shares compounds with proKLK7 act. AID 686952, 2013. no enzyme, 4 h; solvent 0%, active enzyme control 100%. 3,200 compounds, 80% hits. activation, % at 7 µM;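 active = activation above the all-compound mean plus 3 SD, ignoring values outside control-based bounds, cut at about 4.8% in these data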;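 also: value is the 4 h activation minus the activation read at time zero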
K7 EDANS ctr – counter-screen for kallikrein-7 activators: EDANS-DABCYL interference, dose response. shares compounds with proKLK7 act. EDANS-DABCYL peptide fluorescence interference, no enzyme. EC50, µM. 250 compounds, 20% hits. AID 720493;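 active = compounds that raise the fluorescence signal in this interference counterscreen, with EC50 at or below 10 µM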;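 also: intact quenched peptide substrate alone read at 355 nm excitation and 520 nm emission; signal is fluorescence gain from T0 to T4 after four hours at room temperature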
Numbers stand for hits; n = inactive; x = no result given. An excerpt weighted towards active compounds, which were near 7% of everything screened.

SMILES	proKLK7 act	ADAM17 inh	GRIN3A LBD mod	AHR activator	ADAM10 inh	rCAG binder	proKLK7 act conf	EDANS interfere	others
CC[C@@H]1CN(C)[C@H]2Cc3c([nH]c4ccccc34)C(=O)C[C@@H]1[C@@H]2C(=O)OC	17	n	n	n	n	n	n	5.2
CC1CCCCN1C(=O)c1cc2c(=O)n3ccccc3nc2s1 (centres undefined)	32	n	n	n	n	n	40	40
COC(=O)C1=C(C)N(Cc2ccccc2C(F)(F)F)C(=NCc2ccc(OC)cc2)NC1c1ccc(F)cc1 (centres undefined)	n	n	x	x	n	n	x	x
Cc1cc(C)nc(N2CCC(C(=O)Nc3ccc4c(c3)OCO4)CC2)n1	n	n	n	n	n	n	x	x
CC(C)C[C@H]1COc2cccc(N3CCSCC3)c2S(=O)(=O)N1C	n	n	x	x	n	n	x	x
COc1ccc(-c2cc(-c3ccc(OC)cc3)[nH]n2)cc1	n	n	n	n	n	n	x	x
O=C(NCCO)c1ccc(-c2cnc3cccnn23)cc1	48	n	x	x	n	n	63	78
CC(=S)/C=C1\Sc2ccccc2N1C	n	n	n	n	n	n	x	x
COCCCNC(=O)C[C@H]1C[C@H](C(=O)N2CCCCC2)[C@@]2(CCc3ccccc3)c3[nH]c4cc(-c5ccco5)ccc4c3CCN2C1=O	22	n	n	x	n	n	n	n
O=C(NCCN1CCOCC1)c1cc2c(=O)n3ccccc3nc2n1Cc1ccccc1	41	n	n	n	n	n	81	73
Cc1onc(C(=O)N2CCN(C(c3ccccc3)c3ccccc3)CC2)c1Br	x	n	x	x	n	x	x	x
Nc1cccc2c1C(=O)N(C(=O)c1ccc(Cl)c(S(=O)(=O)N3CCCCCC3)c1)C2=O	17.9	n	n	n	n	n	217.2	233.2
O=C1CCC(=O)N1c1nc2nc(-c3ccccc3)cc(-c3ccccc3)n2n1	30.6	n	n	n	n	n	40.3	43.9
Cc1ccccc1Nc1nc(NCc2ccco2)c2ccccc2n1	n	n	n	n	n	n	x	x
CCCC[n+]1c2ccccc2cc2ccccc21	65	n	22	n	n	n	70	74
CC(COc1cccc(C#N)c1)CN1CCC(C(O)(c2ccccc2)c2ccccc2)CC1 (centres undefined)	n	n	x	x	n	n	x	x
CN1CCN(C(=O)c2ccc(-c3cnc4cccnn34)cc2)CC1	67	n	x	x	n	n	69	70
Cc1cc(C)c2c(n1)nn1c(NCCCN(C)C)cc(C)nc21	72	n	n	n	n	n	46	48
O=C(COc1ccc(/C=N/NC(=O)c2ccccc2Br)cc1)Nc1ccccc1	n	n	n	n	n	n	x	x
N#Cc1c(-c2ccco2)cc(C2CC2)nc1N	n	n	n	n	n	n	x	x
COc1cc(/C=C/C(=O)OCC(=O)NCc2cccs2)ccc1OC(F)F	n	n	n	n	n	n	x	x
COC(=O)C1=CNC=C(C(=O)OC)C1c1ccc(C(=O)OC)cc1	13	n	n	n	n	n	19	14	K7 EDANS ctr=n
CCOc1cc(OCC)cc(C(=O)N2CCC[C@H]2C(=O)N2CCC[C@H]2C(=O)N[C@@H](C)c2ccccc2)c1	n	n	x	x	n	n	x	x
C=CCn1c(-c2ccc(OC)cc2)nc2nc3ccccc3nc21	n	n	n	n	n	n	x	x
COc1ccc2nc(/N=C\N(C)C)sc2c1	n	n	n	n	n	n	x	x
SMILES	proKLK7 act	ADAM17 inh	GRIN3A LBD mod	AHR activator	ADAM10 inh	rCAG binder	proKLK7 act conf	EDANS interfere	others
CCc1nc2c(OCC3CCCCC3)cccn2c1N(C)C(=O)c1ccc(C)cc1	n	n	x	x	n	n	x	x
CCOC(=O)N1CCC(N2CCCC(C(=O)c3ccc4cc(OC)ccc4c3)C2)CC1 (centres undefined)	69	n	n	n	n	n	n	n
C=CCN(CC#CC(=C)C)Cc1ccc(OC)cc1OC	n	n	x	x	n	n	x	x
COc1ccc(CNC(=O)C[C@@H]2C=C[C@@H](NS(=O)(=O)c3cccc(OC)c3)[C@@H](CO)O2)cc1	n	n	x	x	n	n	x	x
CSc1nncn1/N=C/c1ccc([N+](=O)[O-])cc1	n	n	n	n	n	n	x	x
O=C(NC1CCCC1)[C@@H]1CCCN1C(=O)[C@@H](NS(=O)(=O)c1ccc(F)cc1F)c1ccccc1	n	n	x	x	n	n	x	x
CNc1ccc2ncc(-c3cccc(C(=O)N(C)C)c3)n2n1	42	n	x	x	n	n	40	42
O=C(NC1CCC1)O[C@H]1CC[C@@]23CCCN2C(=O)CCC[C@H]3C1	x	n	x	x	n	x	x	x
C=CCNC(=O)/C(C#N)=C/c1c(N2CCN(c3cccc(Cl)c3)CC2)nc2c(C)cccn2c1=O	14	n	n	n	n	n	n	33
Cc1c(CCC(=O)NC2CC2)c(=O)oc2cc(O)ccc12	86	n	n	n	n	n	62	73
CCOC(=O)CC1(C)NC(=O)c2c(C)sc(C(=O)OCC)c2N1 (centres undefined)	13.0	n	n	n	n	n	n	n
Cn1c2ccsc2c2ncn(Cc3ccccc3F)c(=O)c21	65.4	n	n	n	n	n	65.0	62.3
O=C(Nc1ccc(NC(=O)c2cccs2)cc1)c1cccs1	14	n	22	n	n	n	30	22	K7 EDANS ctr=n
COc1ccc(/C=C/S(=O)(=O)NCc2ccc(F)cc2)c(CNC(=O)OC(C)(C)C)c1	n	n	x	x	n	n	x	x
COc1cc2c(cc1OC)C(=O)CCS2	14	n	n	n	n	n	16	22
Cc1cccn2c(=O)c3cc(C(=O)N(C)C)n(C)c3nc12	26	n	n	n	n	n	27	29
CCCN(CCC)CCCNC(=O)c1cc2c(=O)n(CC)c3ccccc3c2s1	19	n	n	n	n	n	n	n
CCCCN(CC)CCNC(=O)c1cc2c(=O)n(CC)c3ccccc3c2s1	14	n	n	n	n	n	n	n
O=C1Nc2ccc(S(=O)(=O)NCc3ccco3)c3cccc1c23	28	n	n	n	n	n	40	37

Screening results from PubChem BioAssay.
